In assay [1] the target is Androgen receptor (Homo sapiens) (UniProt P10275). Nature of the assay: qHTS assay for small molecule agonists of androgen receptor signaling (AID 588515; active means well fitted curve in the direction sought with a large enough effect in the signal ratio, with a control signal flat; the % refers to the signal ratio; further: on the % scale 0 is the no-effect control and ±100 the full control effect). To be noted: AR-UAS-bla HEK293, beta-lactamase ratio, agonist 16 h; activation: stronger effect = higher value. A digest of the protocol: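 EC50 and efficacy came from Hill fits of titrations (up to 92 uM) normalized to 30 nM R1881 as 100% and DMSO as 0%. Compound exposure was 16 h at 37 C on AR-UAS-bla HEK293 cells, with a 405/460/530 nm CCF4 fluorescence read.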
Androgen receptor (Homo sapiens), sequence (P10275 whole entry, looked up): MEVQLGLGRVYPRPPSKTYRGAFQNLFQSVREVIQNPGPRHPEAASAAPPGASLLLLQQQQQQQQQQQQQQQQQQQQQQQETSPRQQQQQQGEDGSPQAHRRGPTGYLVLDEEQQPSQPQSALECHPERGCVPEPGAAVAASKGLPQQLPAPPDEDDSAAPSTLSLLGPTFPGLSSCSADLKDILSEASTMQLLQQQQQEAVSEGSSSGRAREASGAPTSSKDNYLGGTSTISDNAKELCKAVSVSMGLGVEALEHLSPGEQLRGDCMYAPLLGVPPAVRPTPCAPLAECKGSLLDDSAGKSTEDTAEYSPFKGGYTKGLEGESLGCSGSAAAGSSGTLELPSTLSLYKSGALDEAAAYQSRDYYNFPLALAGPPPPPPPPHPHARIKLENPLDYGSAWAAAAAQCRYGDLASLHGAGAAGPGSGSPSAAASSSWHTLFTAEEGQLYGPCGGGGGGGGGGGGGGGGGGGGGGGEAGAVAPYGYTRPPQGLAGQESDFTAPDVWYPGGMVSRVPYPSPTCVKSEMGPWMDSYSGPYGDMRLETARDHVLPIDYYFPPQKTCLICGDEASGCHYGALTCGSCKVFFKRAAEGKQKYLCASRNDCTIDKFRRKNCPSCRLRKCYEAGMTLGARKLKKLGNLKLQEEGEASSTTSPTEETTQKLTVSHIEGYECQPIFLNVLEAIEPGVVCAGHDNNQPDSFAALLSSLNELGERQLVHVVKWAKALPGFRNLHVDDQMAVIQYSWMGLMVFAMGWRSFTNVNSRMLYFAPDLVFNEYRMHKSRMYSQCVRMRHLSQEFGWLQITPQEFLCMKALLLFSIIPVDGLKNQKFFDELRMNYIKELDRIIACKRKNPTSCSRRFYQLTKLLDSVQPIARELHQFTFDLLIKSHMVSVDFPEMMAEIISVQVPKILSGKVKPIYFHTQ

The target is the same in assay [2]. As to the kind of experiment: qHTS assay for small molecule antagonists of androgen receptor signaling (AID 588516; active means well fitted curve in the direction sought with a large enough effect in the signal ratio, with a control signal flat, not every such curve was filed as active; the % refers to the signal ratio; further: on the % scale 0 is the no-effect control and ±100 the full control effect). Summed up: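 Antagonist mode: inhibition of R1881-stimulated (10 nM final) bla reporter in GeneBLAzer AR HEK 293 cells, 16 h at 37C, compounds titrated. IC50 and efficacy from Hill-equation fits of 405/460–530 nm FRET ratios.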
The target of assay [3] is Bile acid receptor (Homo sapiens) (UniProt Q96RI1). As to the kind of experiment: qHTS assay for small molecule antagonists of farnesoid X receptor signaling (AID 588526; calls by dose curve; further: on the % scale 0 is the no-effect control and ±100 the full control effect). Summed up: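 Antagonist mode: titrated compounds tested against chenodeoxycholic acid stimulation (normalized to 50 uM CDCA and DMSO) in GeneBLAzer HEK293T cells for 16 h. Beta-lactamase read by CCF4 fluorescence; IC50 from Hill fits.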
Bile acid receptor (Homo sapiens), sequence (Q96RI1 whole entry, looked up): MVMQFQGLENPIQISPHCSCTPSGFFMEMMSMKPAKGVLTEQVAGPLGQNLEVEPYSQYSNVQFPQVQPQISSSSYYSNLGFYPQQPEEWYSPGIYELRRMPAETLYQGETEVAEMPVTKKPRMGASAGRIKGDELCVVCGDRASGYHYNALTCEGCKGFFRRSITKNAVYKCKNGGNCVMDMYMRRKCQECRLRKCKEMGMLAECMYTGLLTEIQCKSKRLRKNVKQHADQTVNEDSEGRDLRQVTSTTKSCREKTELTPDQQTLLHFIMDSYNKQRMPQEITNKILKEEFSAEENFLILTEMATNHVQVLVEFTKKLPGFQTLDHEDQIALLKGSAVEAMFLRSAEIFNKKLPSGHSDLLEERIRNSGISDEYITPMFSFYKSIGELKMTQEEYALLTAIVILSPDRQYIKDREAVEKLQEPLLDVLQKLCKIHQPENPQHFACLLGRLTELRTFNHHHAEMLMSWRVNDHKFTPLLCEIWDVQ

Assay [4] has as its target Glucocorticoid receptor (Homo sapiens) (UniProt P04150). As to the kind of experiment: qHTS assay for small molecule agonists of glucocorticoid receptor signaling (AID 588532; active means well fitted curve in the direction sought with a large enough effect in the signal ratio, with a control signal flat; the % refers to the signal ratio;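 further: 100% = dexamethasone at 0.1 µM and 0% = DMSO only wells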). To be noted: HeLa MMTV-bla, beta-lactamase ratio, agonist, 18 h; stronger effect = higher value; percent of dexamethasone control, DMSO zero. Summed up: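 HeLa GRE-bla reporter cells; 18 h compound exposure at 37 C; 2 h CCF4 loading at room temperature; fluorescence at 460 and 530 nm; EC50 by Hill equation.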

The target is the same in assay [5]. As to the kind of experiment: qHTS assay for small molecule antagonists of glucocorticoid receptor signaling (AID 588533; active means well fitted inhibition curve with a large enough effect in the signal ratio, with a control signal flat, not every such curve was filed as active; the % refers to the signal ratio; further: on the % scale 0 is the no-effect control and ±100 the full control effect). Summed up:
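Antagonist-mode qHTS: compound titrations added to GRE-bla HeLa cells, then dexamethasone 2 nM final; 18 h, 37 C. CCF4 FRET fluorescence normalized to dexamethasone and DMSO; IC50 from Hill fit.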
Background: Quantitative high-throughput screening tests each substance at several concentrations.

The target in assay [6] is Peroxisome proliferator-activated receptor delta (Homo sapiens) (UniProt Q03181). Nature of the assay: qHTS assay for small molecule antagonists of peroxisome proliferator-activated receptor delta signaling (AID 588535; active means well fitted inhibition curve with a large enough effect in the signal ratio, with a control signal flat, not every such curve was filed as active; the % refers to the signal ratio). Summed up:
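Antagonist-mode beta-lactamase reporter (GeneBLAzer PPAR-delta-UAS-bla) in HEK293T cells, 2% charcoal/dextran FBS, 4000 cells/well. Compound titrations, 18 h at 37 C; CCF4 ratio read, IC50 and efficacy from Hill fits.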

Assay [7] concerns the target Thyroid hormone receptor beta (Homo sapiens) (UniProt P10828). Nature of the assay: qHTS assay for small molecule antagonists of thyroid hormone receptor beta signaling (AID 588547; active means well fitted inhibition curve with a large enough effect in the signal ratio, with a control signal flat, not every such curve was filed as active; the % refers to the signal ratio). To be noted: TR-UAS-bla HEK293, beta-lactamase ratio, antagonist mode, 18 h. A digest of the protocol:
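TR-UAS-bla GripTite HEK293 cells in 2% charcoal/dextran FBS medium; compounds 0.59 nM to 92 uM with T3 at 0.4nM final, 18 h at 37 C. Beta-lactamase read by CCF4 fluorescence (460/530 nm); Hill fits gave IC50 and efficacy.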

The nature of assay [8]: qHTS assay for small molecule agonists of the antioxidant response element (ARE) signaling pathway (AID 651741; active means well fitted activation curve with a large enough effect in the signal ratio; the % refers to the signal ratio; further: potency means the concentration at half of the fitted maximal effect; on activation: % of control where 0% means no effect). Summed up:
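CellSensor ARE-bla HepG2 cells (2,000/well) carrying ARE-driven beta-lactamase, exposed 16 h at 37 C. LiveBLAzer B/G FRET substrate added for 2 h at room temperature; fluorescence intensity read.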

Assay [9] in a line: qHTS assay for small molecule activators of the p53 signaling pathway (AID 651743; active means well fitted activation curve with a large enough effect in the signal ratio, not every such curve was filed as active; the % refers to the signal ratio; further: series mostly up to about 92 µM; % of control where 0% means no effect). To be noted: HCT-116 p53RE-bla, beta-lactamase FRET ratio, 16 h; activation: stronger effect = higher value. Summed up: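 p53RE-bla HCT-116 cells carrying a beta-lactamase reporter under p53 response elements were exposed to compounds for 16 hours at 37 C. Reporter activity read as fluorescence after 2 hours at room temperature with LiveBLAzer B/G FRET substrate.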

The nature of assay [10]: qHTS assay for small molecule agonists of the antioxidant response element (ARE) signaling pathway measured by Nrf2-dependant transcriptional activity (AID 720636; active means well fitted curve in the direction sought with a large enough effect in the repeat runs; an effect the other way counts as inactive or inconclusive;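 further: HepG2 cells with an ARE-driven luciferase reporter; % of control where 0% means no effect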). A digest of the protocol: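 In HepG2 cells engineered with an Nrf2-responsive luciferase gene, ARE induction was quantified as luminescence after 16 hr compound treatment at 37 C.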
The target of assay [11] is Cytochrome P450 3A4 (Homo sapiens) (UniProt P08684). As to the kind of experiment: qHTS Assay for Activators of Cytochrome P450 3A4 (AID 885). Further: nearly all actives have a fitted effect of over 65% in size. A digest of the protocol:
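Human CYP3A4 (20 nM) with Luciferin-PPXE at 25 uM (its KM) in 200 mM KPO4; 10 min compound preincubation, then NADPH regeneration and 60 min reaction at RT. Luciferin read by luminescence; normalized to 57 uM ketoconazole full inhibition.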

Assay [12] has as its target DNA dC->dU-editing enzyme APOBEC-3G (Homo sapiens) (UniProt Q9HC16). Nature of the assay: qHTS for inhibitors of Vif-A3G interactions: Validation (AID 588379). Further: 0% is about no effect. A digest of the protocol:
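HeLa cells stably expressing Vif and A3G-eYFP, 700 cells/well, incubated overnight at 37 deg C, then exposed to compound overnight at 37 deg C. Inhibition of Vif-mediated degradation read as increased yellow fluorescence (Ex 488/Em 500-530) by laser-scanning cytometry.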

In assay [13] the target is Cytochrome P450 3A4 (Homo sapiens) (UniProt P08684). As to the kind of experiment: qHTS Assay for Inhibitors and Substrates of Cytochrome P450 3A4 (AID 884). Further: potency means the concentration at half of the fitted maximal effect; nearly all actives have a fitted effect of over 50% in size. A digest of the protocol: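 20 nM human CYP3A4 with 25 uM Luciferin-PPXE (at KM) in 200 mM KPO4, preincubated 10 min with compound; NADPH regeneration started a 60 min RT reaction. Luciferin detected by luminescence, normalized to 57 uM ketoconazole as full inhibition.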
Cytochrome P450 3A4 (Homo sapiens), sequence (P08684 whole entry, looked up): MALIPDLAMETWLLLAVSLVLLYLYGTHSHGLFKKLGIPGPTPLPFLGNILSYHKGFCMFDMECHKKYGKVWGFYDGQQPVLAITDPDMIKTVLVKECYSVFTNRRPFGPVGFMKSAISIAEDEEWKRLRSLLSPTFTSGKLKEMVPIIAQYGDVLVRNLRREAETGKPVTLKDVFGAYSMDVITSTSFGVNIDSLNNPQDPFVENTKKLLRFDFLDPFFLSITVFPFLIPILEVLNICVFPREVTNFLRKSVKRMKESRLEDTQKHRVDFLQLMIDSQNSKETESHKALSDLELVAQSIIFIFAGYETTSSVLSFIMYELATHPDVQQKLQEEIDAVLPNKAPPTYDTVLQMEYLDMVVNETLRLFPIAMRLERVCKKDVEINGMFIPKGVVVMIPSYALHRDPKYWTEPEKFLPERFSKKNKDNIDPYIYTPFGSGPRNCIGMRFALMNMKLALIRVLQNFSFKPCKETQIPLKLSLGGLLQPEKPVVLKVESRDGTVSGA

A number with no mark means an inactive call. Results filed as inconclusive are left out. Calls of active or inactive are those of the source. Unless noted, the call rests on the fitted dose curve; in most records, active means well fitted curve in the direction sought with a large enough effect; inconclusive means small, poorly fitted or top-dose-only effect, or another doubt; inactive means no such curve, though single readings can be large; an effect the other way counts as inactive or inconclusive.

Glucocorticoid receptor (Homo sapiens), sequence (P04150 whole entry, looked up): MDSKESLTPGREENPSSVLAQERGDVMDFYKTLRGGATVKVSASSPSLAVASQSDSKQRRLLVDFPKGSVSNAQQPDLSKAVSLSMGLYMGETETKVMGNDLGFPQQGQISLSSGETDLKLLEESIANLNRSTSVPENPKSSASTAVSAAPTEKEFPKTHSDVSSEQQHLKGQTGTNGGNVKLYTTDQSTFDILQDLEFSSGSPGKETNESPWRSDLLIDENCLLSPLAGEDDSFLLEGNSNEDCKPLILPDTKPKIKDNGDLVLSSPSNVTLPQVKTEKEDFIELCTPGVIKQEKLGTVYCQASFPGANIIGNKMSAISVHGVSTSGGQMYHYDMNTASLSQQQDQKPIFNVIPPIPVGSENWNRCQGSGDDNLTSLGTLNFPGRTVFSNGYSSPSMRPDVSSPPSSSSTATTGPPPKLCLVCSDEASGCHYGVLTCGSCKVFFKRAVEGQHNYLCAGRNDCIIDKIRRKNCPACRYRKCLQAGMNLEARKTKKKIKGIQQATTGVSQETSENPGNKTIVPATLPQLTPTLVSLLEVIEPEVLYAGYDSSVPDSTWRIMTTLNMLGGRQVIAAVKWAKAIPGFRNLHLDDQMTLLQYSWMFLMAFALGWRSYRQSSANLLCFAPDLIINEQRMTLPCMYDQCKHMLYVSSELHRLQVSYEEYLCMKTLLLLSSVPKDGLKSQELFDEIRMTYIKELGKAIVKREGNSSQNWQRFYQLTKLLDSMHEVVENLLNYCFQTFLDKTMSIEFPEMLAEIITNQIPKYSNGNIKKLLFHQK
DNA dC->dU-editing enzyme APOBEC-3G (Homo sapiens), sequence (Q9HC16 whole entry, looked up): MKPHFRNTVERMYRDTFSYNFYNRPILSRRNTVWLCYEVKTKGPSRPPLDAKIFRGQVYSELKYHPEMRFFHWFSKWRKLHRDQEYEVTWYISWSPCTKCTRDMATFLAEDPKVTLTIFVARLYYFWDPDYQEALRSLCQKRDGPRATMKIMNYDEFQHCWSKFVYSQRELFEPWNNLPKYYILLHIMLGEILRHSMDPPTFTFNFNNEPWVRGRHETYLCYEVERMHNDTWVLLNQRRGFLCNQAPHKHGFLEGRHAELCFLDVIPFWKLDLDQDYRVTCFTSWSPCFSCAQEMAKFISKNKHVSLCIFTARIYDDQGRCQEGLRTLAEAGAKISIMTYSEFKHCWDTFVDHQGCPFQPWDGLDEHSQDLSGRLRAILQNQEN
Peroxisome proliferator-activated receptor delta (Homo sapiens), sequence (Q03181 whole entry, looked up): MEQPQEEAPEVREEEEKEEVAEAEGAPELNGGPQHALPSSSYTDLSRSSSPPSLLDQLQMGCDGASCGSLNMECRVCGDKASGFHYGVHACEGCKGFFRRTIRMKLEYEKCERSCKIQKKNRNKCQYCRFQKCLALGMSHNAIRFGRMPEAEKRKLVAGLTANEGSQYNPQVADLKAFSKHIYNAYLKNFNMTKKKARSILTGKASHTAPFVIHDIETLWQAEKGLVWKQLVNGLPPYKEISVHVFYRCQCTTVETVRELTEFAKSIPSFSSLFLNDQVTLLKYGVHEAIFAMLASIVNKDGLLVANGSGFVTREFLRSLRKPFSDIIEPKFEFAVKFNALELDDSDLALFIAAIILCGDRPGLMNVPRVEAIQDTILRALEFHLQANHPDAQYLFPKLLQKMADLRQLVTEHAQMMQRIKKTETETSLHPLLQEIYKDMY
Thyroid hormone receptor beta (Homo sapiens), sequence (P10828 whole entry, looked up): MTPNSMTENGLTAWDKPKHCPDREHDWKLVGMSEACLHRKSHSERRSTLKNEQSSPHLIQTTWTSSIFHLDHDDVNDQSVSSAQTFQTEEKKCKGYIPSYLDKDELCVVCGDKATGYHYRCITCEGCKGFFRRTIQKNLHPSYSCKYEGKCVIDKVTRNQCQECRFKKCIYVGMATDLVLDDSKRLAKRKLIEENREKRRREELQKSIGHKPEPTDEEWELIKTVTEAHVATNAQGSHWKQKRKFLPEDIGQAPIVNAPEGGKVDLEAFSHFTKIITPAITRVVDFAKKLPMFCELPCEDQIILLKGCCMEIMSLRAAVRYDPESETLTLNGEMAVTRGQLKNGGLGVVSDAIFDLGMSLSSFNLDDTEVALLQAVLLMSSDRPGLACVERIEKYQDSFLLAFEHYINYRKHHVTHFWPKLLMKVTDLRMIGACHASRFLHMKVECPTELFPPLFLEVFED

Take `C=C(C)C(=O)OCCCCCCCCCCCCCCCC`: the activation is 10.8% in assay [1], 0.746% in [4] and -3.74% in assay [9]. The compound was classed as inactive in [2]. Besides, the Potency result in assay [3], in [5], in [6], in assay [8] and in [10] was “inactive” throughout. In addition, the activity change % (negative = inhibition) in assay [7] is -5.63%.
For the compound `C=C1C(=O)O[C@@H]2C3OC3(C)CC/C=C(\C)CC[C@@H]12` (some centres undefined), the Potency entry in assay [11] and in assay [12] was “inactive” in each case.
In the case of `CCC/C(=N\OCC)C1=C(O)CC(O)(CC(C)S(=O)(=O)CC)CC1=O` (centres undefined), the activation in assay [1] is -4%; in assay [4] it was -6.04%; in assay [9], -2.69%. In addition, in assay [2], the call was inactive. The Potency result in assay [3], in [5] and in [6] was “inactive” each time. Also, the Potency in assay [8] is 54.5 µM (active).
Take `CCCCCCCCCCCCCCN`: the activation in assay [1] was 2.33%; in [4], -4.59%; in assay [9], 2.13%. Besides, the result in [2] was inactive. In addition, the Potency result in assay [3], in assay [5], in [6], in assay [8] and in assay [10] was “inactive” in each case.
For the compound `Cc1cc(=O)cc2oc3cc(N)c(-c4c(C)cc(O)cc4O)c(C)c3nc1-2`, the Potency result in assay [11] and in [12] was “inactive” in each case.
Take `CC(=O)[C@@H]1[C@H]2[C@H](C(=O)[C@H]3OC[C@@H]2O3)[C@H]2C=Cc3ccccc3N21`: the Potency result in assay [11] and in [12] was “inactive” in each case.
As to `Cc1cccc(-c2cc(=O)c3cc(Br)ccc3o2)c1`, the Potency in assay [13] is 12.6 µM (active). Also, the Potency entry in assay [11] and in assay [12] was “inactive” each time.
In the case of `COC(=O)c1ccccc1S(=O)(=O)NC(=O)Nc1nc(OC(F)F)cc(OC(F)F)n1`, the activation was -5.06% in [1], -5.76% in assay [4] and -4.45% in assay [9]. Moreover, the call in assay [2] was inactive. The Potency entry in assay [3], in [5], in [6], in [8] and in [10] was “inactive” throughout.
As to `CCc1cccc(C)c1N(C(=O)CS(=O)(=O)O)[C@@H](C)COC`, the activation in [1] was -2.5%; in assay [4], -18.8%; in assay [9], 3.16%. Moreover, the call in [2] was inactive. The Potency entry in assay [3], in assay [5], in assay [6], in assay [8] and in assay [10] was “inactive” each time. Moreover, the activity change % (negative = inhibition) in assay [7] was -18.4%.
On to `CC(C)=CCC/C(C)=C/COc1c2occc2cc2ccc(=O)oc12`, for which the Potency in assay [13] is 1.26 µM (active). Besides, the Potency entry in assay [11] and in assay [12] was “inactive” throughout.
With `COc1ccccc1CC(Cc1nc2ccccc2[nH]1)c1nc2ccccc2[nH]1` (centres undefined), the Potency in [13] was 1.58 µM (active). Besides, the Potency result in assay [11] and in [12] was “inactive” each time.
As to `C=C1C(=O)OC2C[C@@]3(C)CCCC(=C)[C@@H]3CC12` (some centres undefined), the Potency in [13] is 10 µM (active). For the same compound, the Potency entry in [11] and in [12] was “inactive” in each case.
As for `Clc1ccc2nc(-c3ccccc3)[nH]c2c1`, the Potency in [13] was 12.6 µM (active). Besides, the Potency result in assay [11] and in assay [12] was “inactive” throughout.
Consider `COc1cc(/C=C/C(=O)c2cccs2)cc(OC)c1OC`, for which the Potency entry in [11] and in assay [12] was “inactive” each time.

(Values after PubChem BioAssay (NCATS).)
